For 40 molecules, activity remaining results are on record in PubChem BioAssay.

The source made the active and inactive calls. No rule for the calls is given here.

In this test the test system is Aerobactin synthetase IucA (Klebsiella pneumoniae hvKP1). Put plainly: Biochemical IucA enzyme inhibition primary screen of the Spectrum library (AID 1346200).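 Also: 100% = wells without compound and 0% = wells lacking enzyme.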 The settings on record: malachite green pyrophosphate, A620, at 8 µM, hits give low values.
Regarding `C[C@@H]1O[C@@H](OC[C@H]2OC(Oc3c(-c4ccc(O)c(O)c4)oc4cc(O)cc(O)c4c3=O)[C@H](O)[C@@H](O)[C@@H]2O)[C@H](O)[C@H](O)[C@H]1O` (stereo not given in full), the activity remaining was 101% (inactive). `COc1cc(OC)c2c(=O)c(-c3ccc4c(c3)OCO4)coc2c1`: the activity remaining was 98% (inactive). Regarding `CCC(/C=C/[C@@H](C)[C@H]1CCC2C3CC=C4C[C@@H](O)CC[C@]4(C)C3CC[C@@]21C)C(C)C` (stereo not given in full), the activity remaining is 101% (inactive). As to `CC(=O)N[C@@H](CCC(=O)O)C(=O)O`, the activity remaining was 92.3% (inactive).

Take `O=C(/C=C/C(=O)Oc1ccccc1C(=O)O)Oc1ccccc1C(=O)O`: the activity remaining is 92% (inactive). `CC(C(=O)O)c1ccc(N2Cc3ccccc3C2=O)cc1` (stereo not given): the activity remaining is 103% (inactive). The result for `C=C1CCC(C2CC(=O)OC2=O)C(=O)CCC2C1CC2(C)C` (stereo not given) reads 111% (inactive). Consider `COc1c2ccoc2c(OC)c2oc(=O)ccc12`, for which the activity remaining is 121% (inactive). For `O=c1c(O)c(-c2ccc(O)c(O)c2)oc2c(O[C@@H]3O[C@H](CO)[C@H](O)[C@@H](O)[C@H]3O)c(O)cc(O)c12`, the activity remaining was 96.1% (inactive). For the molecule `O=C(O)CN(CC(=O)O)Cc1cc2c(-c3ccccc3C(=O)O)c3cc(CN(CC(=O)O)CC(=O)O)c(=O)cc-3oc2cc1O`, the activity remaining is 113% (inactive). The result for `CC(C)(S)C(N)C(=O)O` (stereo not given) reads 128% (inactive); that for `C#C[C@]1(O)CCC2C3CCc4cc(OC)ccc4C3CC[C@@]21C` (stereo not given in full), 116% (inactive). The result for `CC(=O)Nc1ccc(S(=O)(=O)c2ccc(NC(C)=O)cc2)cc1` reads 110% (inactive); that for `O=C(/C=C/c1ccc(O)c(O)c1)O[C@@H]1C[C@](O)(C(=O)O)C[C@@H](O)[C@H]1O`, 103% (inactive).

As to `COc1ccc(-c2oc3ccccc3c(=O)c2O)cc1OC`, the activity remaining was 109% (inactive).

As to `Cc1cc(C)nc(NS(=O)(=O)c2ccc(N)cc2)n1`, the activity remaining was 111% (inactive).

`Cc1ccc(C(=O)c2ccc(CC(=O)O)n2C)cc1`: the activity remaining is 120% (inactive).

For the molecule `C1CCC(C(CC2CCCCN2)C2CCCCC2)CC1` (stereo not given), the activity remaining is 103% (inactive). Then `C=C1CCC2C(CC2(C)C)C(=O)CCC1O` (stereo not given), with 116% (inactive). Turning to `NC(Cc1ccc(F)cc1)C(=O)O` (stereo not given), the activity remaining is 124% (inactive). `C[C@]12CCC(=O)C=C1C=CC1C2CC[C@@]2(C)C1CC[C@@]21CCC(=O)O1` (stereo not given in full): the activity remaining is 119% (inactive). Take `CC1(C)O[C@@H]2CC3C4C[C@H](F)C5=CC(=O)C=C[C@]5(C)[C@@]4(F)[C@@H](O)C[C@]3(C)[C@]2(C(=O)CO)O1` (stereo not given in full): the activity remaining is 99.1% (inactive).

For `COc1ccccc1/C=C\C(=O)O`, the activity remaining is 90.4% (inactive). The result for `CCCCCCCCCCCCCCC(C(=O)O)C(O)(CC(=O)OC)C(=O)O` (stereo not given) reads 128% (inactive); that for `Cc1cccc(CN2CCN(C(c3ccccc3)c3ccc(Cl)cc3)CC2)c1` (stereo not given), 95.5% (inactive); that for `O=C(/C=C/c1ccccc1)c1ccc(O)cc1`, 95.4% (inactive). Consider `O=c1c(O)c(-c2ccccc2)oc2ccc3occc3c12`, for which the activity remaining was 104% (inactive).

For the molecule `CC(C)CCCC(C)C1CCC2C3CC(=O)[C@H]4C[C@@H](O)CC[C@]4(C)C3CC[C@]12C` (stereo not given in full), the activity remaining was 121% (inactive). Turning to `CC(=O)/C(=C\c1ccccc1)CC(=O)O`, the activity remaining was 98.6% (inactive).

With `CON=C1C[C@]2(C[C@@H]3C[C@@H](C/C=C(\C)C[C@@H](C)/C=C/C=C4\CO[C@@H]5[C@H](O)C(C)=C[C@@H](C(=O)O3)[C@]45O)O2)O[C@H](/C(C)=C/C(C)C)[C@H]1C`, the activity remaining was 93.8% (inactive). For `CC(=O)O[C@H]1C[C@@H](OC(C)=O)C(C)(C)C2C[C@@H](OC(C)=O)[C@]3(C)C(CC[C@@]4(C)[C@H](c5ccoc5)OC(=O)[C@H]5O[C@]543)[C@]21C` (stereo not given in full), the activity remaining was 103% (inactive). Regarding `CC12CCC3C(CC3(C)C)C(C)(CCC1=O)O2` (stereo not given), the activity remaining was 119% (inactive). For `CCOC(N)=O`, the activity remaining is 107% (inactive). The result for `COc1cc2ccc(=O)oc2cc1O` reads 110% (inactive); that for `O[C@H]1[C@H](O)[C@@H](O)C2OC[C@H]1O2`, 119% (inactive); that for `Cc1cccc(C(=O)O)c1O`, 91.3% (inactive).

Consider `CC(=O)O[C@@H]1C=C[C@@]2(C)C(C[C@@H](OC(C)=O)[C@@]3(C)C4=CC(=O)O[C@@H](c5ccoc5)[C@]4(C)CCC23)C1(C)C` (stereo not given in full), for which the activity remaining was 82.6% (inactive). For `COC(=O)[C@@H]1OC(=O)C2OC23[C@@]1(C)CCC1[C@]2(C)C(C[C@@H](O)[C@]13C)C(C)(C)[C@H](OC(C)=O)C[C@@H]2OC(C)=O` (stereo not given in full), the activity remaining was 96.4% (inactive). Consider `CCCCCCCCCCCCCCCCCCOCC(O)CO` (stereo not given), for which the activity remaining is 104% (inactive). Then `CC1(C)C(=O)CC[C@@]2(C)C1C[C@@H](O)[C@@]1(C)C3=CC(=O)O[C@@H](c4ccoc4)[C@]3(C)CCC21` (stereo not given in full), with 111% (inactive).
